Test [1] can be described thus: NCI Yeast Anticancer Drug Screen. Data for the rad50 strain (AID 155).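 Further: 0% = growth of vehicle-only cultures of the same strain.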 As to conditions: S. cerevisiae rad50 strain growth inhibition; at 50.0 µM; active compounds read high. An outline of the steps:
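Compounds were tested on a yeast strain with an engineered DNA damage repair alteration; the reported value is growth inhibition normalised to vehicle treatment.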

Test [2] is described as follows: NCI Yeast Anticancer Drug Screen. Data for the mec2-1 strain (AID 157). As to conditions: S. cerevisiae mec2-1 strain, at 50.0 µM, active compounds read high. The gist of the method: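 Each compound was tested on mec2-1 yeast, a strain altered in DNA damage repair or cell cycle control. Growth inhibition is reported relative to vehicle.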
Test [3] is described as follows: NCI Yeast Anticancer Drug Screen. Data for the sgs1 mgt1 strain (AID 161).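 Further: 0% = growth of cultures given vehicle only.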 As to conditions: S. cerevisiae sgs1 mgt1 strain, at 50.0 µM, active compounds read high. The gist of the method: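 Mutant yeast exposed to compound; growth scored against vehicle-only wells.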
A short description of test [4]: NCI Yeast Anticancer Drug Screen. Data for the cln2 rad14 strain (AID 165).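 Further: 0% = growth equal to vehicle treated cultures.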 As to conditions: S. cerevisiae cln2 rad14 strain, at 50.0 µM, active compounds read high. An outline of the steps:
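Test compounds were added to cln2 rad14 yeast cultures; inhibition of growth was then determined by comparison with vehicle treatment.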

Test [5] can be described thus: NCI Yeast Anticancer Drug Screen. Data for the bub3 strain (AID 167). As to conditions: S. cerevisiae bub3 mutant strain, at 50.0 µM, active compounds read high. The gist of the method:
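Growth of a checkpoint-deficient yeast mutant is measured after compound exposure. Values represent inhibition relative to vehicle.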

Test [6] in a line: NCI Yeast Anticancer Drug Screen. Data for the mlh1 rad18 strain (AID 175). As to conditions: S. cerevisiae mlh1 rad18 strain growth inhibition; at 50.0 µM; active compounds read high. The gist of the method:
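Inhibition values reflect reduced growth of mutant yeast versus vehicle-treated controls following compound exposure; the mutations affect DNA damage repair.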

SMILES strings stand for the structures. Several values for one entry are separate records, joined by “and”; a condition that tells them apart may be missing. Equal entries are not always repeated. About 79,000 compounds went through this panel and 15% of them were active in at least one assay; those are over-represented in the sample as a whole. Values without a mark were called inactive. Activity calls are given as the source filed them. No stated cut-off is given here; in the data, active means growth inhibition above about 70%; inactive means the rest.

On to `O=C(O)C(=O)O.[Ti].[c-]1[c-][c-][cH-][c-]1.[c-]1[c-][c-][cH-][c-]1`, for which the growth inhibition in test [1] is 23.9%; in test [2], 14.9%; in test [3] it was 29.6%; in test [4], -54.7%; in test [5], 24%; in test [6], 29.7%.
Regarding `CC(C)N1COC2Cc3ccccc3CC21` (stereo not drawn), the growth inhibition is -7.15% in test [1]; 1.65% in test [2]; -29% in test [3]; 10.1% in test [4]; -20.2% in test [5]; -16.9% in test [6].
Regarding `CN(C)c1ccc(C=Cc2ccc([N+](=O)[O-])cc2)cc1.[C-]#[O+].[C-]#[O+].[C-]#[O+].[Cr]`, the growth inhibition in test [1] was -16.1%; in test [2] it was -5.1%; in test [3], -11.6%; in test [4], 24.8%; in test [5], -7.35%; in test [6], -10.1%.
On to `CC1CCC2NCCNC2C1` (stereo not drawn), for which the growth inhibition in test [1] is 2.45%; in test [2] it was 6.65%; in test [3] it was -8.9%; in test [4], 5.35%; in test [5] it was 0.65%; in test [6], 23.4%.
Regarding `CCC1(CCNC(=O)CNC(C)=O)C(=O)NC(=O)NC1=O`, the growth inhibition in test [1] was 3.3%; in test [2], -6.45%; in test [3], 10.2%; in test [4], -45.1%; in test [5] it was 10.9%; in test [6], 10.2%.
Turning to `O=[N+]([O-])CCCCl`, the growth inhibition in test [1] was 2.05%; in test [2] it was -3.05%; in test [3], -3.05%; in test [4] it was -7.95%; in test [5] it was 1.85%; in test [6], 2.35%.
Turning to `C1=C\CCC2SC2CC/1` (stereo not drawn), the growth inhibition in test [1] was 2.1%; in test [2] it was -16.9%; in test [3] it was -5.95%; in test [4] it was -14.6%; in test [5] it was 12.4%; in test [6], -7.5%.
In the case of `[C-]#[N+]C1CCCCC1.[C-]#[N+]C1CCCCC1.[Ni].[S-]c1ccccc1.[S-]c1ccccc1`, the growth inhibition in test [1] is 37.5%; in test [2] it was 16%; in test [3], 40.4%; in test [4] it was 20.1%; in test [5], 3.5%; in test [6], 36.6%.
`[N-]=[N+]=NC1(C(=O)O)CCCC1`: the growth inhibition is 0.95% in test [1]; -6.85% in test [2]; -15.4% in test [3]; -14.2% in test [4]; -5.75% in test [5]; -34.8% in test [6].
In the case of `C=CC[As](=O)(O)c1ccccc1Cl`, the growth inhibition in test [1] is 96% (active); in test [2] it was 99.5% (active); in test [3] it was 99.5% (active); in test [4] it was 84.2% (active); in test [5], 98.3% (active); in test [6] it was 99% (active).
`c1cc2c(c(NC3=NCCO3)c1)CCCC2`: the growth inhibition was 3.4% and 5.65% in test [1]; 1.05% and -2.1% in test [2]; -2.5% and 6.05% in test [3]; -45.5% and 0.05% in test [4]; -5.35% and 39.4% in test [5]; -1.1% and -6.15% in test [6].
Consider `NCCN.NCCN.[Cl-].[O]=[Re]=[O]`, for which the growth inhibition in test [1] is -8.05%; in test [2], -8.55%; in test [3], 6.4%; in test [4], -62.5%; in test [5], -22.4%; in test [6], -0.6%.
Consider `C/C=C(\C)C(=O)OC1CCN2CC=C(COC(=O)C(O)(C(C)O)C(C)(C)O)C12` (stereo not drawn), for which the growth inhibition was 12.3% in test [1]; 2.3% in test [2]; 2.5% in test [3]; 4.85% in test [4]; 6.25% in test [5]; -0.55% in test [6].
Consider `O=P(Oc1ccccc1)(Oc1ccccc1)C(O)C(Cl)(Cl)Cl` (stereo not drawn), for which the growth inhibition in test [1] was 7.55%; in test [2], -2.55%; in test [3], -0.3%; in test [4] it was 6.5%; in test [5], 4%; in test [6], 5.45%.
With `CCOc1ccc(N)cc1`, the growth inhibition in test [1] is -4.65%; in test [2], 10.9%; in test [3], -6.05%; in test [4] it was 5.85%; in test [5] it was 0.45%; in test [6], 8.65%.
As for `CC1NCCc2c1[nH]c1cc(O)ccc21` (stereo not drawn), the growth inhibition is 4.55% in test [1]; -10.9% in test [2]; 5.5% in test [3]; -9.2% in test [4]; -21.5% in test [5]; 3.1% in test [6].
Turning to `COc1cccc2c1C(=O)c1c(O)c3c(c(O)c1C2=O)CC(O)(C(C)=O)CC3OC1CC([N+](C)(C)C)C(O)C(C)O1` (stereo not drawn), the growth inhibition in test [1] is 97% (active); in test [2], 98.5% (active); in test [3] it was 97.9% (active); in test [4], 92.5% (active); in test [5], 98.3% (active); in test [6], 95.8% (active).
Consider `Cc1ccc2c(O)c3c(cc2c1)C(=O)c1c2c(cc(O)c1C3=O)C1(C)OC(O2)C(O)C(N(C)C)C1O` (stereo not drawn), for which the growth inhibition in test [1] is 86.7% (active); in test [2], 87.9% (active); in test [3] it was 90.9% (active); in test [4], 87.7% (active); in test [5], 87.8% (active); in test [6] it was 85.5% (active).

The record behind these values is PubChem BioAssay (NCI).
